Assay outcomes from PubChem BioAssay.
HIF activator – HIF pathway transcriptional activation; U2OS HRE-luciferase reporter, luminescence; normalized: DMSO 0%, desferrioxamine 100%; activation, % at 7.5 µM (by protocol); 300,000 compounds, 0.32% hits; AID 1910;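 active = mean activation of at least 10% of the iron chelator positive control signal, with at least half of replicates also reaching 10%; inconclusive = mean and replicate majority disagree about reaching 10%; inactive = mean and most replicates under 10%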
Yeast superoxide – yeast age-related superoxide inhibition as caloric restriction mimetic. AID 2690. 330,000 compounds, 0.18% hits. S. cerevisiae aged cells, superoxide DHE fluorescence; active compounds read low. superoxide response (% of plate mean), % at 10 µM;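 active = superoxide response under a set limit, about three screen SD below normal, cut at about 65% in these data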;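 also: yeast aged for seven days with compound at 30 °C before DHE staining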
LANA-H2B inh – blocks KSHV LANA binding to histone H2A/H2B; Q9QR71; cell-free LANA-H2A/H2B peptide, fluorescence polarization; inhibition, % (no concentration beside the values); 320,000 compounds, 0.6% hits; AID 2629; in the data active = inhibition mostly above about 10%, no sharp cut-off; inactive = mostly below about 6.7%
HDAC3 inh – blocks human histone deacetylase 3 | O15379 | recombinant HDAC3, fluorogenic peptide/trypsin coupled, fluorescence | inhibition, % at 8.3 µM | 320,000 compounds, 0.15% hits; in the data active = inhibition above about 26%, passing the limit was not always enough; inconclusive = no clear call, values can overlap the other calls
Target sequence (O15379 whole entry, looked up): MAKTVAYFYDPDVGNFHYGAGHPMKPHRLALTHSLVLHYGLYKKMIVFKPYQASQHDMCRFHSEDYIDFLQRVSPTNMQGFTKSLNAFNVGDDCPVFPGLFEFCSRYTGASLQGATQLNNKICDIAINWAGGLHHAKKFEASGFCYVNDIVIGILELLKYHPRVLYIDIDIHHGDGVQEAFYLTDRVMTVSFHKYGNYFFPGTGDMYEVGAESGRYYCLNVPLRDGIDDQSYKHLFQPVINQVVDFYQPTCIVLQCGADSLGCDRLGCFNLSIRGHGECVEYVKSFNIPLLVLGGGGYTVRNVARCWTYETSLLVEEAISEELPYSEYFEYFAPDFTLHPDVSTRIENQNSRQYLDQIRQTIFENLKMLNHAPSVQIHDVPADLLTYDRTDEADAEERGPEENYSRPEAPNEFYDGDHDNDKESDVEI
Numbers stand for hits; – = inactive; ? = inconclusive; · = no result shown; + = active, no number. In the library only some 1.2% were active in any assay of this set; here they are far more common.

SMILES | HIF activator | Yeast superoxide | LANA-H2B inh | HDAC3 inh
CCCN(c1ccccc1F)S(=O)(=O)c1c[nH]c(C(=O)OC)c1 | – | – | – | –
C=CCN1C(=O)c2ccccc2Sc2ccc(C(=O)N3CCN(C)CC3)cc21 | 10.1 | – | – | –
O=C(CN1CCC(n2nnc3cc(F)ccc32)CC1)Nc1ccccc1N1CCOCC1 | · | – | – | –
CC1CCCC(C)N1C(=O)COC(=O)/C=C/c1ccc(Br)o1 (stereo unspecified) | · | – | – | –
C#CCNC(=O)C1=C[C@@H](c2coc3ccccc3c2=O)C[C@@H](OCc2ccc(CO)cc2)O1 | – | – | – | 36
CC(C)(C)[C@H]1COC(=O)CCC/C=C/C[C@H](CC(=O)N(CCO)Cc2ccccc2)C(=O)N1 | · | – | – | –
CCOC(=O)/C=C/C(=O)OCC(=O)Nc1ccc([N+](=O)[O-])cc1 | – | – | – | ·
Cc1cccc(N2CCN(c3ccc(N4C(=O)CCCC4=O)cc3[N+](=O)[O-])CC2C)c1 (stereo unspecified) | 78.8 | – | – | –
Cc1ccc(C(=O)NCC(=O)N2CCN(c3ncccn3)CC2)s1 | – | – | 18 | –
CCC1Oc2ccccc2N(CC(=O)NC2CC2)C1=O (stereo unspecified) | – | – | – | –
O=C(CSc1nnc(-c2ccncc2)n1-c1ccccc1Cl)Nc1ccc(C(=O)O)cc1 | – | – | 47.7 | –
O=C(N/N=C/c1cc(Br)cc(Br)c1O)c1cccc(N2CCCC2=O)c1 | 9.6 | – | – | –
CCOc1cccc(-c2c(C(=O)N/N=C/c3ccc(Br)cc3)nnn2-c2nonc2N)c1 | 10 | – | – | –
COc1cc(NC(=O)COc2cccc3c2OC(C)(C)C3)cc(OC)c1OC | · | – | 34 | –
CCOC(=O)C1CCN(C(=O)COc2ccc(Br)cc2)CC1 | – | – | – | –
COc1ccc(Cl)cc1NS(=O)(=O)c1ccc(OC)c(OC)c1 | – | – | – | –
O=C(CCN=C1NS(=O)(=O)c2ccccc21)OCc1nnc(-c2ccc([N+](=O)[O-])cc2)o1 | · | – | – | –
CC1(NC(=O)N2CCCCC2)CCS(=O)(=O)C1 (stereo unspecified) | – | – | 19 | –
Cc1ccc(NC(=O)C2COc3ccccc3O2)cc1S(=O)(=O)N1CCOCC1 (stereo unspecified) | · | – | – | –
COCCNC(=O)c1ccc(N2CC3CC(C2)c2cccc(=O)n2C3)c(NC(=O)c2ccc(Br)o2)c1 (stereo unspecified) | – | – | – | –
CCC(C(=O)NC1CC(C)(C)NC(C)(C)C1)c1ccccc1 (stereo unspecified) | – | – | 13.5 | –
Cc1cc(Oc2ccc(C)c(Cl)c2)nc(SCC(=O)c2ccccc2)n1 | – | – | 16.2 | –
CCN(Cc1nc(-c2ccccc2)no1)C(=O)c1ccoc1C | – | – | – | –
CCOc1ccc(CNC(=O)CCCn2nc(C)c3c(C)n(-c4ccc(C)cc4)nc3c2=O)cc1 | – | – | – | –
CC(C)(Cc1ccccc1)NC(=O)C(=O)c1cn(CC(=O)N2CCOCC2)c2ccccc12 | – | – | 38.5 | –
SMILES | HIF activator | Yeast superoxide | LANA-H2B inh | HDAC3 inh
CC(C)Oc1ccc(Cl)cc1Nc1nc(NCCO)nc(N2CCCC2)n1 | – | – | – | 28
CCOC(=O)c1ccc(NC(=O)CSc2nnc(-c3cccs3)n2C)cc1 | – | – | – | –
O=[N+]([O-])c1ccc(O)c(/C=N/Nc2ccc(Cl)nn2)c1 | 64.2 | – | – | –
CC(C)n1cc(CN2CCC(n3nccc3NC(=O)C3CCCC3)CC2)cn1 | – | – | – | –
CCN(C(=O)c1cn(C)c(=O)c2cc(OC)c(OC)cc12)c1cc(C)ccc1C | – | – | – | –
C=CCNC(=S)N1CCC(Cc2ccccc2)CC1 | – | – | – | –
CC(C)(C)OC(=O)NCCCCCc1cn([C@@H](CO)C(=O)NCCCCCCCCCCC(=O)N2CCN(C(=O)OC(C)(C)C)CC2)nn1 | · | – | – | 30.7
COc1cc(/C=N/NC(N)=O)c(Br)cc1OCC(=O)Nc1ccccc1C | – | – | – | –
CCCCNC(=O)C(CC)(ONc1ccccc1C(F)(F)F)c1ccccc1 (stereo unspecified) | · | – | – | –
Cc1cc(C)cc(-n2c(=O)c3ccccc3n(CC(=O)NCC3CCCO3)c2=O)c1 (stereo unspecified) | – | – | – | –
Cc1cccc(C(=O)n2cnnc2N)c1 | – | – | – | 44.0
CCOc1ccc(C(=O)n2cnnc2N)cc1 | – | – | – | ·
O=C(Cc1ccc(S(=O)(=O)N2CCOCC2)s1)Nc1cc(Cl)ccc1Cl | · | – | + | –
O=C1CCCC(O)=C1C=Nc1cccc(C(F)(F)F)c1 | 714.3 | – | – | –
CCC(=O)n1nc(-c2cccnc2)nc1NCc1ccccc1 | – | · | · | ·
O=C(CCn1c(=O)oc2ccccc21)NCc1cccs1 | · | – | – | –
O=C(N/N=C/c1coc2ccc(Cl)cc2c1=O)c1ccc(O)cc1 | – | – | – | 97
CC1=C(C(=O)OC(C)C)C(c2cccs2)C(C(=O)OC(C)C)=C(C)N1 | – | – | – | 29.3
NC(=O)c1ccc(NC(=O)C2CC(=O)N(c3ccc4c(c3)OCCO4)C2)cc1 (stereo unspecified) | · | – | – | –
Cc1cc(C)nc(N/N=C/c2cc(Br)ccc2O)n1 | 34 | – | – | –
COc1ccc(CNC(=S)N/N=C/c2ccc(OC)c(OC)c2)cc1 | – | – | – | –
O=C(Cc1cccs1)Nc1ccc(C(=O)O)cc1 | – | – | – | –
Fc1ccc(CN2C3=NCCCN3c3ccccc32)cc1 | – | – | 58.9 | –
O=C(N/N=C/c1ccccn1)c1ccc(Cl)cc1 | 11.7 | – | – | –
Cc1ccc(NC(=O)CNC(=O)Cc2cccc3ccccc23)c(O)c1 | – | – | – | –
SMILES | HIF activator | Yeast superoxide | LANA-H2B inh | HDAC3 inh
COc1ccc(NC(=S)NNC(=O)OC(C)(C)C)cc1OC | – | – | 33 | –
Cc1ccc(NC(=O)CN(C)C(=O)c2ccc(NS(=O)(=O)c3ccc4[nH]c(=O)[nH]c4c3)cc2)cc1 | · | – | 29 | –
O=C(O)c1c(Cl)cccc1Cl | · | – | + | –
c1ccc(Nc2nnc(-c3cccc4ccccc34)o2)cc1 | – | – | – | –
CC1CC(C)CN(C(=O)COC(=O)COc2ccc(C#N)cc2)C1 (stereo unspecified) | · | – | – | –
CC(Oc1ccc(-n2cnnn2)cc1)C(=O)O (stereo unspecified) | – | – | – | –
N#C/C(=C\c1ccc(/C=C(/C#N)c2nn(CCO)c(N)c2C#N)cc1)c1nn(CCO)c(N)c1C#N | 154.5 | – | – | –
C/C(=N/NC(=O)c1ccccc1)C1=C(O)CC(C)(C)CC1=O | – | – | – | 71
N#CCC(=O)Nc1ncc(Cc2ccccc2Cl)s1 | – | – | 33 | –
CCC1CCC(c2nnc(-c3ccc([N+](=O)[O-])cc3)o2)CC1 (stereo unspecified) | – | – | – | –
Cc1cc([N+](=O)[O-])nn1CCC(=O)NC1CCCCCC1 | – | – | – | –
COc1nc(N/N=C/c2ccc(C)cc2)nc(N2CCCCC2)n1 | – | – | – | –
O=C(N/N=C/c1cc(Cl)cc(Cl)c1O)c1ccncc1 | 29 | – | – | –
CC(C)(C)NC(=O)CSc1nc2ccc(Nc3nc(N4CCOCC4)nc(N4CCOCC4)n3)cc2s1 | – | – | – | –
